# Shown are actives, neighbours in structure and some others; about 4.1% of the full set was active somewhere.
# tim10-1 inh = growth inhibitors of tim10-1 mutant yeast; S. cerevisiae tim10-1 ts strain growth, BacTiter-Glo, 24 h; inhibition, % at 20 µM; hit rate 2.2% among 330,000; AID 463190;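 active = inhibition of at least 40%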;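 also: mutant grown at 25 °C; 0% = DMSO wells with yeast and 100% = wells holding no yeast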
# TIM10 inh = growth inhibitors of TIM10 yeast strain; S. cerevisiae TIM10 strain growth, BacTiter-Glo luminescence, 24 h; hit rate 1.4% among 330,000; inhibition, % at 10 µM;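 active = inhibition of 40% or more at the single tested concentration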;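 also: wild-type TIM10 isogenic control strain grown at permissive 25 °C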
# NALP3 yeast inh = NALP3 inhibition in yeast; inhibition, % at 10 µM; hit rate 0.39% among 330,000; Yeast reconstituted NLRP3/ASC/caspase-1, beta-gal luminescence, 24 h;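 active = inhibition of 50% or more; inactive = inhibition below 50%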;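 also: plate controls were induced DMSO wells for no effect and uninduced yeast grown without galactose for full effect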
# tim23-1 inh = inhibits growth of tim23-1 mutant yeast. S. cerevisiae tim23-1 growth, BacTiter-Glo luminescence, 24 h. hit rate 1.3% among 330,000. inhibition, % at 20 µM;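 active = growth inhibition of the mutant yeast at or above 50%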;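 also: temperature-sensitive mutant grown at 25 °C; plate controls were DMSO-treated mutant yeast for no effect and medium wells lacking yeast for full effect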
# NALP1 yeast inh = NALP1 inhibition; S. cerevisiae NALP1/ASC/caspase-1 growth, X-gal OD620, 72 h; inhibition, % at 10 µM; hit rate 0.61% among 280,000; in the data active = inhibition mostly above about 24%, no sharp cut-off; inactive = mostly below about 32%
# PfHsp90 set2 = reduces growth (ATP signal) of yeast expressing P. falciparum Hsp90. inhibition, % at 9.4 µM. S. cerevisiae expressing PfHsp90, BacTiter-Glo ATP, 48 h; yeast lacking PDR1 and PDR3 efflux regulators. hit rate 0.32% among 310,000;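 active = every replicate shows inhibition above about 80%, whatever the replicate mean, limit read from the data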;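 also: 0% = DMSO neutral controls and 100% = 20 µM radicicol positive controls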
# tim10-1 confirm = confirmation of tim10-1 mutant yeast growth inhibitors | hit rate 56% among 7,400 | S. cerevisiae tim10-1 ts strain growth, BacTiter-Glo, 24 h | inhibition, % at 20 µM | shares compounds with tim10-1 inh;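 active = inhibition of yeast growth at or above a set limit in either of two repeat tests at 20 µM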;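 also: tim10-1 mutant grown at permissive 25 °C to find synthetic lethal compounds; 0% = DMSO yeast wells and 100% = medium wells without yeast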
# TIM10 conf = confirmation of TIM10 yeast growth inhibitors; shares compounds with TIM10 inh; inhibition, % at 10 µM; S. cerevisiae tim10 strain growth, BacTiter-Glo luminescence, 24 h; hit rate 63% among 4,600; AID 463215;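 active = inhibition of yeast growth at or above a set limit in either of two replicates at 10 µM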;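 also: this counterscreen used the strain with wild-type TIM10; 0% = yeast with DMSO and 100% = medium wells lacking yeast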
# tim23-1 conf = confirmation of tim23-1 mutant yeast growth inhibitors; shares compounds with tim23-1 inh; S. cerevisiae tim23-1 growth, BacTiter-Glo luminescence, 24 h; inhibition, % at 20 µM; hit rate 83% among 4,400;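 active = inhibition above about 39% in either of two replicate wells at 20 µM, limit read from the data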;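 also: temperature-sensitive tim23-1 mutant grown at 25 °C; 0% = DMSO wells with yeast and 100% = medium wells without yeast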
# Numbers without * were called inactive; x = no result shown.
SMILES,tim10-1 inh,TIM10 inh,NALP3 yeast inh,tim23-1 inh,NALP1 yeast inh,PfHsp90 set2,tim10-1 confirm,tim23-1 conf,others
CC(C)(C)c1ccc(C(=O)NCC(=O)N2CCCCCC2)cc1,6,18,25,28,12,5,x,x,
COc1ccccc1/C=N/NC(=O)NC12CC3CC(CC(C3)C1)C2,24,27,10,48,12,-3,x,x,
CCn1c(=O)c2c(nc(SCC(=O)N3CCCC(C)C3)n2C)n(C)c1=O (centres undefined),-7,7,10,7,0,-23,x,x,
Cc1nn(-c2ccccc2Cl)c(Cl)c1/C=N/Nc1nc2ccccc2s1,6,9,-6,12,32,-13,x,x,
Cc1c(C(=O)N2CCCCC2)c(S(=O)(=O)N2CCC(C)CC2)c(C)n1C,9,13,11,-7,6,-2,x,x,
O=CNn1cnc2c(oc3nc(-c4ccccc4)cc(-c4ccco4)c32)c1=O,3,16,18,-5,28,12,x,x,
Cc1ccc(NC(=O)C(c2ccccc2)N2CCN(CC(=O)NC3CC3)CC2)cc1 (centres undefined),-17,0,5,-18,x,x,x,x,
CCCCCCCCCCn1c2c(c(=N)c3c1CCC3)CCC2,65*,39,43,83*,34*,7,30,76*,
CCn1c2ccccc2c2cc(/C=N/n3cnnc3)ccc21,32,14,31,24,-4,-22,x,x,
Oc1ccccc1C1Nc2cccc3cccc(c23)N1,52*,46*,32,77*,3,-43,52*,74*,TIM10 conf=44*
COC(=O)N/N=C/c1cn(Cc2ccc(F)cc2)c2ccccc12,14,12,15,20,28,-20,x,x,
CC1CCc2sc3nc(NCc4ccco4)n4ncnc4c3c2C1 (centres undefined),41*,18,3,51*,-4,-2,35*,56*,
Cc1ccc(C)c(N2CCN(c3ncccc3[N+](=O)[O-])CC2)c1,-12,-1,21,15,20,-25,x,x,
O=C(Oc1cccc2c(O)cccc12)c1ccccc1,47*,-5,20,79*,2,x,16,50*,
CC1(C)CC2CC(C)(CN2S(=O)(=O)c2cccc(C(=O)OCC(N)=O)c2)C1 (centres undefined),13,2,-2,7,x,-34,x,x,
Cc1cccc2c1N(CCOc1ccccc1Cl)C(=O)C2=O,51*,27,16,56*,1,27,19,-30,
O=c1oc(-c2ccco2)nc2sc3c(c12)CCCC3,46*,47*,29,54*,8,-27,31*,42*,TIM10 conf=43*
Cc1ccc(/C(N)=N/OC(=O)N2c3ccccc3Sc3ccccc32)cc1,63*,86*,16,68*,x,4,50*,46*,TIM10 conf=80*
CNC(=S)Nc1ccc2nc(C)oc2c1,7,0,-1,0,0,x,x,x,
Cc1ccccc1OCC(=O)NC(=S)Nc1cccc2cc(O)ccc12,57*,25,29,63*,13,-12,55*,49*,
Cc1cc(NC(=O)Nc2cccc(Cl)c2)n(-c2ccccc2)n1,12,-12,6,12,8,3,x,x,
COc1cc(SC)ccc1C(=O)Nc1nc2ccccc2[nH]1,90*,88*,16,93*,17,96*,91*,94*,TIM10 conf=88*
Cc1ccccc1Oc1nc(-c2ccccn2)nc2ccccc12,48*,43*,37,56*,9,-7,28,49*,TIM10 conf=36*
CCOc1ccc(-c2nc(CCl)cs2)cc1,13,-8,28,-2,6,12,x,x,
N#C/C(=C\c1ccccc1C(F)(F)F)C(=O)Nc1ccccc1,57*,73*,8,52*,22,1,58*,63*,TIM10 conf=61*

# Screening data as filed in PubChem.
